In PubChem BioAssay (NCI):
This is part of a sample that, as a whole, favours compounds with a hit. Of some 83,000 tested, about 20% had one in any assay.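 Growth was measured after 48 h exposure to one concentration of compound in 96-well plates. Values under 10 count as active.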 Unmarked numbers belong to inactive results. Activity calls are given as the source filed them.

How the values were obtained:
Experiment in all cases: NCI-60 one-dose screen, 48 h (100 = growth as untreated, 0 = no growth, -100 = all killed)
Conditions in all cases: 10 µM
HCT-15 colon = system: HCT-15 colon
HT29 colon = system: HT29 colon
SNB-75 CNS = system: SNB-75 CNS
SNB-19 CNS = system: SNB-19 CNS
U251 CNS = system: U251 CNS
PC-3 prostate = system: PC-3 prostate
SK-MEL-5 melanoma = system: SK-MEL-5 melanoma
UACC-62 melanoma = system: UACC-62 melanoma
LOX IMVI melanoma = system: LOX IMVI melanoma
SK-MEL-28 melanoma = system: SK-MEL-28 melanoma

| SMILES | growth (HCT-15 colon) | growth (HT29 colon) | growth (SNB-75 CNS) | growth (SNB-19 CNS) | growth (U251 CNS) | growth (PC-3 prostate) | growth (SK-MEL-5 melanoma) | growth (UACC-62 melanoma) | growth (LOX IMVI melanoma) | growth (SK-MEL-28 melanoma) |
| --- | --- | --- | --- | --- | --- | --- | --- | --- | --- | --- |
| CCOC(=O)c1c(CSc2ccccc2)n(C)c2cc(CN(C)C)c(O)c(CN(C)C)c12 | 20.5% | 19.8% | 89.4% | 60.2% | 30% | 25.1% | 36.4% | 48.2% | 22.2% | 48.6% |
| CCOC(=O)c1sc(N/N=C(\C)c2ccc3c(c2)Nc2ccccc2S3)nc1C | 5.74% (active) | 30% | 97.7% | 49.7% | 27.3% | 21.9% | 20.8% | 32.4% | -58.4% (active) | 39.1% |
| O=C(NC(=S)N1CCN(c2ncnc3c2cnn3-c2ccccc2)CC1)c1ccc(Cl)cc1 | 52.3% | 79.1% | 2.35% (active) | 28.2% | 38.3% | 47.3% | 76.3% | 68.9% | 14.3% | 82.5% |
| Cc1ccc(S(=O)(=O)c2nc(-c3ccccc3)oc2S(=O)(=O)CC(=O)N2CCCC2)cc1 | -78.2% (active) | -81.7% (active) | 14.7% | 68.2% | -77.5% (active) | 4.7% (active) | 26.5% | -85.4% (active) | -91.3% (active) | -100% (active) |
| Cc1cccc2cc(-c3cc(-c4ccccc4)nc(=S)[nH]3)c(Cl)nc12 | 53.2% | 86.5% | 103% | 82.2% | 99.1% | 72.5% | 23.6% | 37.5% | 66.9% | 59.8% |
| COc1ccc(-c2cc(-c3cc(C(=O)c4ccc(Br)cc4)n4ccc(C)cc34)nc(N)c2C#N)cc1 | 89.6% | 77.4% | 108% | 91.3% | 64.7% | 89.4% | 87.5% | 81.2% | 54.6% | 69.6% |
| COc1ccc([C@H]2C(C(=O)c3ccc(Cl)cc3)C3(N[C@@H]2c2ccccc2)C(=O)Nc2ccc(Br)cc23)cc1 (stereo not given in full) | 0.62% (active) | -50.6% (active) | 15.6% | 20.1% | -18% (active) | 17.9% | 8.62% (active) | -55.4% (active) | -100% (active) | 18.9% |
| COc1cc(/C=C/C(=O)c2ccc(F)cc2)ccc1Oc1nc(Nc2ccc(F)cc2)nc(N(C)C)n1 | 37.2% | 60.4% | 72.5% | 68.6% | 9.68% (active) | 63.9% | 40% | 51% | -56.3% (active) | 62% |
| O=C(/C=C/Nc1ccccc1)c1ccc2c(c1)Nc1ccccc1S2 | 80.4% | 90.4% | 106% | 36.3% | 38% | 78.5% | 96.7% | 68.9% | 79.9% | 100% |
| OCCNc1oc(-c2ccccc2)nc1[P+](c1ccccc1)(c1ccccc1)c1ccccc1 | 77.8% | 10.4% | -1.51% (active) | 4.29% (active) | 14.7% | 10.6% | -100% (active) | -66.4% (active) | 2.03% (active) | 3.6% (active) |
| CCOc1ccc(/C=N/NC(=O)Cn2nc(Cc3ccccc3)c3onc(C)c3c2=O)cc1 | 63.1% | 42% | -23.7% (active) | -3.49% (active) | -21.4% (active) | 22.5% | 68.3% | 36.9% | 14.2% | 54.3% |
| COc1cc(/C=C/C(=O)c2ccc(NC(=O)CN3C(=O)NC(C)(c4ccccc4)C3=O)cc2)cc(OC)c1OC (stereo not given) | 11.8% | -2.37% (active) | 83.8% | 42.6% | -15.7% (active) | 31.9% | 44.7% | 41.6% | -46.1% (active) | 49.8% |
| CN1CCN(c2ccc(C(=O)/C=C/c3ccc(C#N)cc3)cc2)CC1 | 33.6% | 35.4% | 94.2% | 79.3% | 49.9% | 94.7% | 83.9% | 79.9% | 16.7% | 108% |
| CN1C(=O)N(C)C2SC(N/N=C/c3ccccc3)=NC21 (stereo not given) | 30.1% | 38.5% | 60.7% | 74.6% | 60.4% | 84.7% | 68.4% | 42.5% | 63.4% | 75.5% |
| COc1cccc(-c2nn(-c3ccccc3)cc2-c2ccnc(NCCCNC(=O)Nc3ccc(F)cc3)c2)c1 | -16.3% (active) | -7.83% (active) | 0.286% (active) | 6% (active) | 8.94% (active) | 3.99% (active) | -71% (active) | 11.4% | 3.45% (active) | -3.54% (active) |
| CC(=O)Nc1ccc(-n2cnc3cc(-c4ccc(O)cc4)ccc32)cc1F | 5.21% (active) | -9.81% (active) | 24.1% | 36.2% | 16.7% | 22.8% | 12.5% | 13.9% | 27.8% | 49.4% |
| CNC(=O)c1cccc(N2CCc3c2ccc(NC(=O)Nc2ccc(N4CCN(C)CC4)c(C(F)(F)F)c2)c3F)c1 | -89.8% (active) | -88.3% (active) | 7.71% (active) | -84.7% (active) | -92.1% (active) | -51.8% (active) | -100% (active) | 88.9% | -100% (active) | -93.5% (active) |
| COC1=C[C@@]23CCC(=O)N2CCc2cc4c(cc2[C@H]3[C@H]1OC(=O)C(C)(C)O)OCO4 | 97.5% | 106% | 74.1% | 94.1% | 104% | 92.1% | 99.3% | 89.1% | 96.6% | 105% |
| O=C(CNc1nc(-c2ccccc2)cs1)Nc1ccc(Br)cc1 | -89.4% (active) | -55.8% (active) | -3.24% (active) | -99.4% (active) | -89.8% (active) | -27.8% (active) | -99.8% (active) | -84.1% (active) | -98.7% (active) | -96.3% (active) |
| N#Cc1c(NC(=O)c2ccc(C(O)(C(F)(F)F)C(F)(F)F)cc2)sc2c1CCC(=O)C2 | -68.7% (active) | -34.5% (active) | 16.9% | -15.9% (active) | -91.1% (active) | -44.8% (active) | -99.1% (active) | -88.3% (active) | -96.4% (active) | -87.1% (active) |
| O=C1CCC(N2Cc3cc(NC(=O)COc4ccccc4)ccc3C2=O)C(=O)N1 (stereo not given) | 25.4% | 79.5% | 46.4% | 66.7% | 86.8% | 37.7% | 74.2% | 84.4% | 108% | 95.9% |
| O=C(c1ccc(Cl)cc1)C1[C@H](c2ccc(Br)cc2)[C@@H](c2ccccc2)NC12C(=O)Nc1ccc(Cl)cc12 (stereo not given in full) | -87.6% (active) | -49.4% (active) | -4.86% (active) | -8.73% (active) | -80.8% (active) | -30.5% (active) | -68.5% (active) | -87.2% (active) | -100% (active) | -86.9% (active) |
| Cc1ccc(-c2nc(Nc3ccccc3C(=O)O)c3ccccc3n2)cc1 | 4.66% (active) | 17.8% | 15.7% | 8.82% (active) | 18.4% | 15.7% | -24.8% (active) | 11% | 8.57% (active) | 28.8% |
| CCOC(=O)C1=C(N)N(c2ccc(Cl)cc2)C2=C(C(=O)CC(C)(C)C2)C1c1ccc(N2CCOCC2)cc1 (stereo not given) | 92.5% | 104% | 109% | 91.2% | 88.2% | 92% | 80.3% | 82.8% | 115% | 105% |
| CN1C/C(=C\c2ccc(O)cc2O)c2[o+]c3cc(O)ccc3cc2C1 | 21.9% | 44.4% | 60.5% | 42.1% | 14% | 65.8% | 57.9% | 47.5% | -66.7% (active) | 17.3% |
| Nc1cccnc1/C=N/NC(=S)NCCNC(=O)c1ccc(-n2nc(-c3ccccc3O)nc2-c2ccccc2O)cc1 | 17.9% | -42.8% (active) | 48.1% | 13.2% | 12.4% | 9.05% (active) | -42% (active) | -62.6% (active) | -45.2% (active) | 14.8% |
